Most compounds without a hit are left out; they make up all but 4% or so of the library.
TRHR agonist – agonists of human TRH receptor | activation, % at 2 µM | TRHR cells, calcium flux fluo-8, FDSS agonist mode | 360,000 compounds, 0.18% hits | P34981 | AID 493084
Target sequence (P34981 whole entry, looked up): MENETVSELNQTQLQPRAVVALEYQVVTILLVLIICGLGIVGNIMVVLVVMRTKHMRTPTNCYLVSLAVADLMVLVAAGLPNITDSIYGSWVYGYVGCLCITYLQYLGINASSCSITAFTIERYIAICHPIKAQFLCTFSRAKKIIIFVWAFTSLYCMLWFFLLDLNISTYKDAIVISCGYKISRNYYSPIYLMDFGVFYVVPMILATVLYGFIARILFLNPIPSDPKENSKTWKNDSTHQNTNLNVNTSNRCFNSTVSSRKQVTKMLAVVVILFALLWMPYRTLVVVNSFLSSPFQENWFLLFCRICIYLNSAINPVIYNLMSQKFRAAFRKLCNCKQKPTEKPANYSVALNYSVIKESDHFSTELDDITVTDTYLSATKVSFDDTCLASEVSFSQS
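In this calcium-flux screen, cells bearing human TRHR are dye-loaded with fluo-8, baselined for 10 cycles, then exposed to library compounds; positive kinetic calcium responses during the agonist phase mark hits, with TRH as control.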
D1 PAM – human D1 dopamine receptor positive modulation; P21728; HEK293 TREx D1 cells, calcium flux, dopamine EC20 potentiation; potentiation, % at 10 µM; 360,000 compounds, 0.036% hits; AID 504651; in the data active means potentiation above about 30%
D1 antagonist – human D1 dopamine receptor antagonism; P21728; HEK293 TREx D1 cells, calcium flux, dopamine EC80; active compounds read low; activity change, negative = inhibition, % at 10 µM; 360,000 compounds, 3.2% hits; in the data active means activity change below about -30%
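After overnight tetracycline induction at 30 C, force-coupled D1 HEK293 cells took up a no-wash calcium dye at room temperature. Compounds were added and monitored 180 s, and the response to EC80 dopamine was then recorded.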
D1 ag – agonists of human D1 dopamine receptor. activation, % at 2 µM. AID 504660. 360,000 compounds, 1% hits. HEK293 T-REx D1 cells, calcium flux, agonist mode. P21728
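Agonism was scored from calcium flux recorded over 180 s (1 read/s) after pintool compound addition, following a 10-cycle baseline. Cells were inducible force-coupled HEK293 TREx D1, plated overnight at 30 C and loaded with no-wash calcium dye.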
TRHR PAM – allosteric enhancers of human TRH receptor. TRHR cells, fluo-8 calcium fluorescence, EC20 TRH enhancement. enhancement, % at 2 µM. 360,000 compounds, 0.66% hits. P34981; in the data active means enhancement above about 30%
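TRHR-expressing cells loaded with fluo-8 calcium dye were read kinetically (ex 480/em 530) during compound addition, then stimulated with an EC20 of TRH (10 nM final). Enhancement of the Gq-mediated intracellular calcium response was scored.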
Glioma ERSR ind – induces the endoplasmic reticulum stress response in human glioma cells; 420,000 compounds, 0.02% hits; U87-MG GRP78 promoter luciferase reporter, 16 h; AID 602332; Potency, µM, usual class: activators; active means well fitted activation curve with a large enough effect; inconclusive means small, poorly fitted or top-dose-only effect; inactive means no such curve, though single readings can be large or run the other way; further: series mostly up to about 76 µM; nearly all actives have a fitted effect of over 35% in size
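Stably transfected U87-MG human glioma cells carrying a GRP78-based luminescent sensor were seeded at 1000 cells/well, pin-dosed with compounds and incubated 16 h. Luciferase reagent was then added, and end-point luminescence was read after 10 min at room temperature.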
Hits are given with their value; 0 = inactive; ? = inconclusive; - = no result shown. Unless noted, no stated cut-off is given here; in the data, active means activation above about 30%; inactive means the rest.

SMILES	TRHR agonist	D1 PAM	D1 antagonist	D1 ag	TRHR PAM	Glioma ERSR ind
O=C(N/N=C/c1cc(Br)cs1)C(O)c1ccccc1 (configuration not stated)	0	0	0	0	0	0
FC(F)Oc1cccc(NC(=S)N2CCN(c3ccccn3)CC2)c1	0	0	-71	0	0	0
Cn1nc(C(=O)Nc2ccc3c(c2)OCCO3)c2ccccc2c1=O	0	0	0	0	0	0
COc1cc(NC(=O)CCc2c(C)nc3cc(-c4ccccc4)nn3c2C)cc(OC)c1OC	0	0	0	0	0	0
COc1ccc(C(CC(=O)O)NC(=O)Cc2ccccc2)cc1OC (configuration not stated)	0	0	0	0	0	0
CC(=O)OCC(NC(=O)C(CCCCNC(=O)OCc1ccccc1)NC(=O)OC(C)(C)C)C1OC(n2cc(F)c(=O)[nH]c2=O)C(OC(C)=O)C1OC(C)=O (configuration not stated)	-	-	-	-	-	0
COc1ccccc1CCN1COc2c(cc3c(C)c(C)c(=O)oc3c2C)C1	0	0	-31	0	0	0
O=C(CCCC(=O)NN=Cc1ccccc1Cl)NN=Cc1ccccc1Cl	-	-	-	-	-	0
CC(=O)c1c(C)oc2c(Cl)cc(NS(=O)(=O)c3cc(C)c(C)cc3C)cc12	0	0	0	0	0	0
COCc1ccc(CN2CCC(n3nccc3NC(=O)CCCc3ccccc3)CC2)o1	0	0	0	0	0	0
COc1ccc(C(CCNCc2ccc(F)cc2)c2ccc(F)cc2)cc1 (configuration not stated)	0	0	0	45.9	0	0
S=C(NC1CCCC1)NC1CCCC1	0	0	0	0	0	0
CN(C)S(=O)(=O)N1CCC(Oc2cccc(C(=O)NC3CCCCCC3)c2)CC1	0	0	-31.7	0	0	0
O=[N+]([O-])c1ccc(O/N=[N+](\[O-])N2CCCCC2)c([N+](=O)[O-])c1	-	-	-	-	-	0
CCOC(=O)c1c(C)[nH]c(C(=O)NCc2ccco2)c1C	0	0	-71	0	0	-
CCOC(=O)Cc1cc(-c2ccccc2)nc2ccc3ccccc3c12	0	0	-36	0	0	0
CC(=O)N1c2ccc(S(=O)(=O)N3CCC(C(=O)N4CC(C)CC(C)C4)CC3)cc2CC1C (configuration not stated)	0	0	0	0	0	0
O=C(N/N=C/c1ccc(Cl)s1)C(O)c1ccccc1 (configuration not stated)	0	0	-37	0	0	0
COc1ccc(OC)c(Nc2sc(C(=O)c3ccccc3)c(N)c2S(=O)(=O)c2ccccc2)c1	0	0	0	58	0	0
C/C(N)=C(/C#N)C(=O)COC(=O)c1cccc2ccccc12	0	0	-34.3	0	0	0
O=C(Cn1c(=O)n(-c2ccccc2Cl)c(=O)c2sc3ccccc3c21)NC1CCCCC1	0	0	0	39	0	0
CCC(C)(C)NC(=O)C(Sc1ccccc1)c1ccccc1 (configuration not stated)	0	0	0	0	0	0
CN(C)c1nc(NCc2ccccc2)nc(SCC(=O)Nc2ccc(Cl)c(Cl)c2)n1	0	0	0	0	0	0
COc1cc(-c2nc(SCC(=O)Nc3ccc(C)cc3)c(-c3ccc(F)cc3)[nH]2)cc(OC)c1OC	0	0	-35	0	0	0
Cn1c(=O)n(CC(=O)NCC2CCCO2)c(=O)c2c3c(sc21)COC(C)(C)C3 (configuration not stated)	0	0	-30	0	0	0
SMILES	TRHR agonist	D1 PAM	D1 antagonist	D1 ag	TRHR PAM	Glioma ERSR ind
COCCn1nnnc1C(c1cccc(OC)c1OC)N1CCN(C(=O)c2ccco2)CC1 (configuration not stated)	0	0	0	0	0	0
Clc1cccc[n+]1CCCCCC[n+]1ccccc1Cl	-	-	-	-	-	0
S=C(NCc1ccccc1)N1CCN(Cc2ccc3c(c2)OCO3)CC1	0	0	0	0	0	0
O=C(CNC(=O)c1ccccc1)OC(Cc1ccccc1)C(=O)Nc1cc(C(F)(F)F)ccc1Cl (configuration not stated)	0	0	0	0	0	-
CCN(Cc1cccs1)C(=O)c1cccc(S(=O)(=O)N2CCN(C)CC2)c1	0	0	0	0	0	0
N=C1/C(=C\c2ccc(-c3cccc(Cl)c3)o2)C(=O)N=C2SC=C(c3ccccc3)N12	0	0	0	0	0	0
CC(=O)Nc1ccc(OCc2cn(CC(=O)c3ccc(O)cc3)nn2)cc1	-	-	-	-	-	0
Cc1cnc(C)c(-c2cccc3c2OC(CNC(=O)/C=C/c2ccncc2)C3)n1 (configuration not stated)	-	-	-	-	-	0
O=C(Nc1ccc(Cc2ccncc2)cc1)c1ccc(S(=O)(=O)N2CCCC2)cc1	0	0	-39	0	0	0
CN1CCN(c2ncnc3ccc(-c4cccc(C#N)c4)cc23)CC1	-	-	-	-	-	0
CCN(CCO)C(=O)C(c1ccccc1)c1ccccc1	0	0	-59	0	0	0
CCOc1ccc(S(=O)(=O)n2cnc(C)c2)cc1	0	0	-44	0	0	0
Cc1ccc(Nc2nc(-c3ccccc3)nc3ccccc23)cc1	0	0	-30.2	0	0	0
CCc1ccccc1NC(=O)CN1C(=O)COc2ccc(S(=O)(=O)N3CCCCCC3)cc21	0	0	-46	0	0	0
Cc1nc(Nc2ccccc2)sc1C(=O)Nc1ccccc1	0	0	0	0	0	0
CC(=O)c1c(C)[nH]c(C(=O)N2c3ccccc3CC2C)c1C (configuration not stated)	0	0	-41	0	0	0
C(=C\c1cnc2ccccc2n1)/c1ccc2c(c1)OCO2	-	-	-	-	-	0
CCOC(=O)C1(Cc2ccccc2C)CCCN(Cc2ccc(NC(C)=O)cc2)C1 (configuration not stated)	0	0	0	0	0	0
CCOC(=O)Cc1csc(NS(=O)(=O)c2cccc([N+](=O)[O-])c2)n1	0	0	0	0	36	0
CC1=C(C(=O)N2CCc3ccccc32)C2(CCC(C)CC2)OC1=O (configuration not stated)	0	0	-78	0	0	0
N#Cc1c(C(F)(F)F)cc(-c2ccco2)nc1SCc1ccccn1	0	0	0	31	0	0

Screens from PubChem BioAssay.
